Measurements published in PubChem BioAssay (EPA / NIEHS).
Where “and” joins values, the source holds several entries; their conditions need not be identical. Equal values may be shown once. Inconclusive results are not listed. Some structures have more than one record in an assay (separate samples or runs), and their calls can disagree. Calls of active or inactive are those of the source. How the source made its calls, unless noted: active means hit-call score of the fitted dose curve at least 0.9, where 1 is the maximum; inconclusive means response in the unintended direction; inactive means score below 0.9.

Key:
[1] = read-out: X-box binding protein 1 (XBP1), XBP1 (gene 7494); assay: LTEA_HepaRG_XBP1: Life Technologies and Expression Analysis (LTEA) Assay for X-box binding protein 1 (XBP1) using HepaRG (AID 2283540; active means hit-call score of the fitted dose curve at least 0.9, where 1 is the maximum; inactive means score below 0.9); conditions: mRNA level, 48 h; actives raise or lower the signal
Summary of the method: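 Transcript levels of XBP1, measured by qRT-PCR and normalised to three housekeeping genes, were fitted bidirectionally relative to 0.5% DMSO controls. Human HepaRG cells received eight-point half-log dilutions from 100 uM for 48 h.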

[2] = LTEA_HepaRG_LDH_cytotoxicity: Cytotoxicity Assessment in the Life Technologies and Expression Analysis (LTEA) Assay (AID 2283563);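 on AC50: LDH activity released into spent culture medium as a marker of cell death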
Summary of the method: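 Cells were thawed and plated for 48 h. Medium was then replaced with serum-free induction medium. Chemicals (8 half-log points, maximum 100 uM, 0.5% DMSO) were added in duplicate for 48 h, after which spent medium was assayed for LDH.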

[3] = ATG_XTT_Cytotoxicity: Cytotoxicity Assessment in the Attagene TRANS-FACTORIAL HepG2 Assay (AID 2283584)
Summary of the method: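 Cells: human HepG2, transiently transfected with MRTU reporter constructs. Exposure 24 h. Readout: XTT, cell number. Baseline/neg ctrl DMSO; loss-of-signal scored.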

[4] = target: Cellular tumor antigen p53 (Homo sapiens) (UniProt P04637); assay: TOX21_p53_BLA_p3_ratio: Tox21 HCT-116 p53 Agonism Beta-lactamase Assay, Ratio, Phase 3 (AID 2283596)
Summary of the method: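 Cells were seeded at 4000/well, rested 5 h at 37C, then dosed with DMSO compound solutions (217-fold dilution) for 16 h. CCF4-AM substrate was loaded for 2 h at room temperature, and the 460/530 nm emission ratio was fitted for gain of signal versus DMSO.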

[5] = TOX21_p53_BLA_p4_viability: Viability Assessment in the Tox21 HCT-116 p53 Agonism Beta-lactamase Assay, Phase 4 (AID 2283597);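 further: hits lower the luminescence signal meaning cytotoxicity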
Summary of the method: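 Readout: ATP luminescence (CellTiter-Glo), measured 30 min after reagent addition at RT. The reagent followed a 2 h CCF4-AM incubation, and the cells had been exposed to compound for 16 h at 37C.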

[6] = TOX21_p53_BLA_p5_viability: Viability Assessment in the Tox21 HCT-116 p53 Agonism Beta-lactamase Assay, Phase 5 (AID 2283600)
Summary of the method: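 Workflow: seed 4000 cells per well, wait 5 h, add compounds (DMSO, 217-fold dilution), incubate 16 h, load CCF4-AM 2 h, add CellTiter-Glo, read luminescence after 30 min.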

[7] = Tanguay_ZF_120hpf_YSE_legacy: (Legacy) Oregon State University Tanguay Lab 120 Hour Post-fertilization zebrafish Assay for Yolk Sac Edema (AID 2283634);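 on AC50: actives raise the incidence of yolk sac edema above the DMSO baseline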
Summary of the method: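 Dechorionate (pronase, 4 hpf) → place one 6 hpf embryo per well → static compound exposure, sealed and foil-covered, 28C, to 120 hpf → record yolk sac edema as present or absent. Final DMSO 0.64%.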

[8] = Tanguay_ZF_120hpf_AXIS_legacy: (Legacy) Oregon State University Tanguay Lab 120 Hour Post-fertilization zebrafish Assay for Body Axis Malformation (AID 2283635);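 on AC50: potency for an increased fraction of larvae scored with body axis malformation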
Summary of the method: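 Chorion is removed with pronase at 4 hpf, then single 6 hpf embryos are dosed (final DMSO 0.64%) and held statically at 28C in sealed, foil-covered plates. At 120 hpf body axis malformation is recorded as present or absent.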

[9] = Tanguay_ZF_120hpf_EYE_legacy: (Legacy) Oregon State University Tanguay Lab 120 Hour Post-fertilization zebrafish Assay for Eye Malformation (AID 2283636);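 further: binary presence or absence of eye malformation scored by brightfield in 120 hpf larvae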
Summary of the method: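 Static waterborne exposure of dechorionated zebrafish embryos (strain Tropical 5D), 6 to 120 hpf, sealed plates at 28C, 0.64% DMSO vehicle. Eye malformation is scored as a binary endpoint, with gain of signal analysed relative to DMSO.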

[10] = Tanguay_ZF_120hpf_SNOU_legacy: (Legacy) Oregon State University Tanguay Lab 120 Hour Post-fertilization zebrafish Assay for Snout Malformation (AID 2283637)
Summary of the method: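 Dechorionated zebrafish, individually housed from 6 hpf in covered, sealed wells at 28C with 0.64% DMSO vehicle, were examined at 120 hpf for snout malformation. Responses were binary and analysed positive-direction relative to DMSO.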

[11] = Tanguay_ZF_120hpf_JAW_legacy: (Legacy) Oregon State University Tanguay Lab 120 Hour Post-fertilization zebrafish Assay for Jaw Malformation (AID 2283638)
Summary of the method: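 Steps: dechorionate 4 hpf embryos (pronase); plate 1/well at 6 hpf; add test chemical, 0.64% DMSO final; seal, cover, hold at 28C statically to 120 hpf; score jaw defect presence/absence microscopically. Dead embryos not scored.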

[12] = Tanguay_ZF_120hpf_OTIC_legacy: (Legacy) Oregon State University Tanguay Lab 120 Hour Post-fertilization zebrafish Assay for Otic Vesicle Malformation (AID 2283639)
Summary of the method: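 Binary scoring of otic vesicle defects at 120 hpf in zebrafish (Tropical 5D) held under static exposure at 28C, sealed and shaded, with final DMSO 0.64%. Embryos dying by 24 or 120 hpf excluded; fitted positively against DMSO.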

[13] = Tanguay_ZF_120hpf_PE_legacy: (Legacy) Oregon State University Tanguay Lab 120 Hour Post-fertilization zebrafish Assay for Pericardial Edema (AID 2283640);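 on AC50: potency for increased incidence of pericardial edema versus DMSO baseline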
Summary of the method: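 Embryos from wild-type 5D adults were staged, then dosed in 0.64% DMSO. They were kept sealed in the dark at 28C until 120 hpf. Pericardial edema was then recorded as present or absent.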

[14] = Tanguay_ZF_120hpf_BRAI_legacy: (Legacy) Oregon State University Tanguay Lab 120 Hour Post-fertilization zebrafish Assay for Brain Malformation (AID 2283641)
Summary of the method: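 Wild-type 5D larvae, static waterborne exposure to 120 hpf, 28C, 0.64% v/v DMSO. Brightfield scoring of brain defects, binary; dead embryos excluded. Positive ctrl 5uM trimethyltin chloride.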

[15] = TOX21_p53_BLA_p2_viability: Viability Assessment in the Tox21 HCT-116 p53 Agonism Beta-lactamase Assay, Phase 2 (AID 2283591);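 further: compound exposure lasted 16 h at 37 °C; actives lower the ATP signal meaning cytotoxicity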
Summary of the method: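 HCT-116 p53-bla cells (4000/well) rested 5 h at 37C, then received compounds in DMSO (217-fold dilution) for 16 h at 37C, 5% CO2. After the CCF4 read, CellTiter-Glo was added; ATP luminescence was read after 30 min at room temperature.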

[16] = target: Cellular tumor antigen p53 (Homo sapiens) (UniProt P04637); assay: TOX21_p53_BLA_p2_ratio: Tox21 HCT-116 p53 Agonism Beta-lactamase Assay, Ratio, Phase 2 (AID 2283592)
Summary of the method: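 Plated HCT116 p53-bla cells (4000/well) received compound after 5 h, then 16 h at 37C/5% CO2. CCF4-AM added, 2 h RT. Ratio of 460 to 530 nm emission taken as the p53 reporter signal.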

[17] = TOX21_p53_BLA_p3_viability: Viability Assessment in the Tox21 HCT-116 p53 Agonism Beta-lactamase Assay, Phase 3 (AID 2283593);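 further: cells exposed to compound for 16 h before reading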
Summary of the method: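 HCT-116 cells (4000/well) rested 5 h at 37C, then got DMSO compounds by pin tool (217-fold dilution) for 16 h at 37C, 5% CO2. After the bla read, CellTiter-Glo was added and luminescence read at 30 min, room temperature.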

[18] = target: Cellular tumor antigen p53 (Homo sapiens) (UniProt P04637); assay: TOX21_p53_BLA_p4_ratio: Tox21 HCT-116 p53 Agonism Beta-lactamase Assay, Ratio, Phase 4 (AID 2283601)
Summary of the method: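 HCT116 cells carrying an inducible beta-lactamase reporter were plated at 4000 cells/well, rested 5 h, then exposed to compounds in DMSO (217-fold dilution) for 16 h at 37C. CCF4-AM substrate was loaded 2 h at room temperature; 460/530 nm emission ratio scored gain-of-signal versus DMSO.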

[19] = Tanguay_ZF_120hpf_MORT_legacy: (Legacy) Oregon State University Tanguay Lab 120 Hour Post-fertilization zebrafish Assay for Mortality (AID 2283633)
Summary of the method: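 5D WT zebrafish, chorion removed 4 hpf; 1 embryo/well from 6 hpf; static exposure to 120 hpf, 28C, dark, sealed. Final DMSO 0.64%. Readout: binary mortality, brightfield, 24 + 120 hpf; DMSO as negative control.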

[20] = target: Cellular tumor antigen p53 (Homo sapiens) (UniProt P04637); assay: TOX21_p53_BLA_p5_ratio: Tox21 HCT-116 p53 Agonism Beta-lactamase Assay, Ratio, Phase 5 (AID 2283599)
Summary of the method: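 HCT-116 cells carrying a p53-inducible beta-lactamase reporter were seeded at 4000 cells/well and dosed after 5 h with compound in DMSO (217-fold dilution). After 16 h at 37C, CCF4-AM substrate was added for 2 h, and the 460/530 nm emission ratio was scored as gain-of-signal versus DMSO.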

Measured: AC50

Sequence of Cellular tumor antigen p53 (Homo sapiens) (P04637 whole entry, looked up): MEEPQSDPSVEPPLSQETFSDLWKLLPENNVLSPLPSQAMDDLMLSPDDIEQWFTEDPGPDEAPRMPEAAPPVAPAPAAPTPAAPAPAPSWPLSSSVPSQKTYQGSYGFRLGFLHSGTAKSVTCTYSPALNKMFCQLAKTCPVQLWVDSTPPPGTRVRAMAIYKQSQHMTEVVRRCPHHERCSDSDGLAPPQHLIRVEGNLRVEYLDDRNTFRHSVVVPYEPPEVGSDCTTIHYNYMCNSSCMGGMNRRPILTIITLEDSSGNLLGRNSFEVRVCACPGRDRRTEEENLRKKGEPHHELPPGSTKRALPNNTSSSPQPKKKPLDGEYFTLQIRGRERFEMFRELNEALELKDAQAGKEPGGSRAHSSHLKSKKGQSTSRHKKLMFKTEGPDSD

CCCSC(=O)N(CCC)CCC
inactive: [1] | [2] | [3] | [4] | [5] | [6] | [7] | [8] | [9] | [10] | [11] | [12] | [13] | [14]

CCCCOC(=O)c1ccccc1C(=O)OCc1ccccc1
inactive: [1] | [2] | [15] | [16] | [17] | [4] | [5] | [6] | [18] | [19] | [7] | [8] | [9] | [10] | [11] | [12] | [13] | [14]

CC(C)(C)OOC(=O)c1ccccc1
inactive: [1] | [2] | [3] | [15] | [16] | [17] | [4] | [5] | [6] | [18] | [19] | [7] | [8] | [9] | [11] | [12] | [13]

c1ccc2c(c1)oc1ccccc12
inactive: [1] | [2] | [15] | [16] | [17] | [4] | [5] | [6] | [18] | [7] | [8] | [9] | [10] | [11] | [12] | [13]

CS(=O)(=O)NC(=O)c1cc(Oc2ccc(C(F)(F)F)cc2Cl)ccc1[N+](=O)[O-]
inactive: [1] | [2] | [3] | [15] | [16] | [17] | [4] | [6] | [18] | [19] | [7] | [8] | [9] | [10] | [11] | [13] | [14]

Cc1cccc(N)c1N
inactive: [2] | [15] | [16] | [17] | [4] | [5] | [6] | [18] | [19] | [9] | [10] | [11] | [12] | [14]
active: [1] 50 µM | [5] 26.8 µM | [7] 10.6 µM | [8] 27.8 µM | [13] 54 µM

CCCCC(CC)COC(=O)c1ccc(C(=O)OCC(CC)CCCC)c(C(=O)OCC(CC)CCCC)c1 (stereo not given)
inactive: [1] | [2] | [3] | [16] | [17] | [4] | [5] | [18] | [19] | [7] | [8] | [9] | [10] | [11] | [12] | [13] | [14]

COc1cc(C=O)cc2c1[C@H](COC(N)=O)[C@]1(OC(C)=O)ON2C[C@H]2[C@@H]1N2C(C)=O
inactive: [1] | [3] | [15] | [5] | [7] | [9] | [11] | [12] | [13]
active: [2] 1.54 µM | [16] 249 nM | [4] 0.56 µM | [18] 0.304 µM | [8] 51.3 µM | [10] 21.6 µM

ClC1=C(Cl)C2(Cl)C3C(Cl)C=CC3C1(Cl)C2(Cl)Cl (stereo not given)
inactive: [1] | [2] | [3] | [15] | [16] | [4] | [5] | [20] | [6] | [18] | [7] | [8] | [9] | [10] | [11] | [12] | [13] | [14]
active: [15] 85.9 µM | [5] 45.8 µM | [6] 75 µM

O=[N+]([O-])c1ccc(Oc2ccc(Cl)cc2Cl)cc1
inactive: [1] | [3] | [15] | [16] | [17] | [4] | [5] | [6] | [18] | [7] | [8] | [9] | [12] | [13] | [14]
active: [2] 73.8 µM

Clc1ccc(C(c2ccc(Cl)cc2)C(Cl)(Cl)Cl)cc1
inactive: [1] | [3] | [16] | [4] | [5] | [6] | [18] | [7] | [8] | [10] | [11] | [12] | [13]
active: [2] 72.3 µM | [15] 46.1 µM and 46.4 µM and 23 µM | [16] 60.7 µM and 31.1 µM | [5] 30.7 µM | [6] 68.3 µM and 31.9 µM

Clc1ccc(Cl)c(Cl)c1
inactive: [1] | [2] | [15] | [16] | [17] | [4] | [20] | [6] | [18] | [7] | [8] | [9] | [11] | [13] | [14]

Nc1ccc(Cc2ccc(N)cc2)cc1
inactive: [1] | [2] | [3] | [15] | [16] | [4] | [5] | [20] | [6] | [18] | [19] | [7] | [8] | [9] | [10] | [11] | [12] | [13]

CN(C)[C@@H]1C(=O)C(C(N)=O)=C(O)[C@@]2(O)C(=O)C3=C(O)c4c(O)cccc4[C@@](C)(O)[C@H]3C[C@@H]12
inactive: [1] | [2] | [15] | [16] | [4] | [5] | [20] | [6] | [18] | [19] | [7] | [8] | [9] | [10] | [11] | [13]

CC(C)(C)OOC(C)(C)CCC(C)(C)OOC(C)(C)C
inactive: [1] | [2] | [15] | [16] | [6] | [18] | [19] | [7] | [9] | [10] | [11] | [13] | [14]
